Bioassay records deposited in PubChem by National Center for Advancing Translational Sciences (NCATS).
A selection: hits, their analogues and other compounds. The true share with any hit is near 21%.
CHX counter = counter-screen for Shiga toxin inhibitors: cycloheximide protein synthesis inhibition; cell reporter, cycloheximide protein synthesis inhibition counterscreen; max response, %; 300,000 tested, 12% active; AID 2314; in the data active means max response mostly above about 13%, no sharp cut-off; inactive means mostly below about 14%; further: read at 38.3 µM for the half of the compounds with a filed dose
Shiga inhibitor = blocks Shiga toxin action in Vero cells; Vero cells, Shiga toxin protein synthesis inhibition reporter; inhibition, % at 38.7 µM; 290,000 tested, 9.2% active; in the data active means inhibition mostly above about 28%, no sharp cut-off; inactive means mostly below about 43%
Pf growth 96h = inhibits malaria parasite growth, 96 h; P. falciparum luciferase reporter growth, 96 h; AID 504834; Potency, µM (highest dose often 28.7 µM), actives largely listed as inhibitors; 320,000 tested, 6.9% active
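Two parasite generations (96 h, 37 C, 5% CO2) of compound exposure in infected erythrocytes (0.05% parasitemia, 2% hematocrit). Luciferase-reporter P. falciparum; decreased luminescence indicates inhibited growth, aimed at apicoplast-acting delayed death.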
Pf growth 48h = inhibits P. falciparum growth in the first generation, 48 h; P. falciparum luciferase growth in erythrocytes, 48 h; Potency, µM (top dose mostly 28.7 µM), usual class: inhibitors; 310,000 tested, 5.9% active
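Read-out is firefly luciferase luminescence from an integrated reporter in P. falciparum, so falling signal marks reduced parasite growth. Infected erythrocytes were at 2% hematocrit and 0.1% parasitemia (final) in Albumax-supplemented RPMI 1640.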
Large screens that a line does not name were inactive. Unless noted, the call rests on the fitted dose curve; in most records, active means well fitted inhibition curve with a large enough effect; inconclusive means small, poorly fitted or top-dose-only effect, or another doubt; inactive means no such curve, though single readings can be large or run the other way.

Cc1ccc(N=C2NC(=O)/C(=C/c3cccnc3)S2)cc1C	Pf growth 96h inconclusive, Pf growth 48h inconclusive
C=CCn1c(SCC(=O)Nc2ccc(F)cc2F)nnc1-c1cnccn1	CHX counter 26, Shiga inhibitor 45
C=CCn1c(SCCCCCC)nc(O)cc1=O	Pf growth 96h 6.6µM
CC(=O)c1ccc(NC(=O)CSc2nc(N3CCOCC3)nc(N3CCOCC3)n2)cc1	CHX counter 42.1, Shiga inhibitor 61.9, Pf growth 48h inconclusive
CCN(CC)S(=O)(=O)c1ccc(N2CCCC2)c(NC(=O)c2ccc(OC)cc2OC)c1	Pf growth 96h inconclusive, Pf growth 48h 13.1µM
N#C/C(=C\c1cn(Cc2ccc(F)cc2)c2ccccc12)C(=O)NCc1ccco1	Pf growth 96h inconclusive
C1CCc2c(nc3nnnn3c2NCC2CC2)C1	Pf growth 96h inconclusive
CCOc1ccc2cc(C#N)c(SCC(=O)NC(C)CC)nc2c1 (configuration not stated)	Pf growth 96h 7.4µM
Cc1cccc(CCNS(=O)(=O)c2ccc3c(c2)NC(=O)CS3)c1	Pf growth 96h inconclusive
CCC(C)Sc1ccc([C@H]2N[C@@](Cc3ccccc3)(C(=O)OC)[C@H]3C(=O)N(CC)C(=O)[C@@H]23)cc1OC (some centres not stated)	Pf growth 96h inconclusive, Pf growth 48h 3.3µM (no result: CHX counter, Shiga inhibitor)
CCOc1ccc(C(=O)Nc2ncn[nH]2)cc1	Pf growth 96h 2.1µM
Cc1ccc(S(=O)(=O)N2CCOCC2)cc1NC(=O)COC(=O)COc1cccc2c1OC(C)(C)C2	none (no result: CHX counter, Shiga inhibitor)
O=C(CNc1ccc(Oc2ccccc2)cc1)N1CCOCC1	CHX counter 11.9, Shiga inhibitor 35.7
Cc1noc(C(=O)Nc2ccccc2C(F)(F)F)c1Cl	none
O=C(OCc1ccccc1)c1cc(S(=O)(=O)N2CCCCC2)ccc1N1CCOCC1	Pf growth 96h 12µM, Pf growth 48h inconclusive (no result: CHX counter, Shiga inhibitor)
CC(=O)c1cccc(NC(=O)N2CCCC2C(=O)NCc2ccc(C)cc2)c1 (configuration not stated)	none
Cc1ccc(-n2c(C)nn(CCOc3ccccc3)c2=O)cc1	CHX counter 35, Shiga inhibitor 67
COc1cc(C2C(C#N)=C(N)N(N(C)C)C3=C2C(=O)CCC3)ccc1O (configuration not stated)	none
CC(=O)Nc1ccc(N2C(=O)CC(c3ccccc3)CC2=O)cc1	Pf growth 48h inconclusive
Nc1n[nH]c(C2CC2)c1N=Nc1ccc(Cl)cc1	none
COc1ccc(/C=C/C(=O)N(C)Cc2cccs2)cc1S(=O)(=O)N1CCOCC1	Pf growth 48h inconclusive
CCCCN1CN=C(Nc2nc3ccccc3o2)NC1	CHX counter 62, Shiga inhibitor 116
CNC(=O)C1(C(F)(F)F)C/C(=C\Cc2ccccc2)CCCO1 (configuration not stated)	none (no result: Pf growth 96h, Pf growth 48h)
Cc1ccc(N2C(=O)N3[C@H](c4ccc(F)cc4)[C@@H]4C(=O)N(C5CCCCC5)C(=O)[C@@H]4[C@]3(C)C2=O)cc1	Pf growth 96h inconclusive
CCC(C)n1ncn(-c2ccc(N3CCN(c4ccc(O)cc4)CC3)cc2)c1=O (configuration not stated)	none
CNC(=O)Oc1cccc(-c2cn3cc(OC(=O)NC)ccc3n2)c1	CHX counter 37, Shiga inhibitor active, Pf growth 96h inconclusive
Cc1ccc(-c2cc(C(=O)Nc3cnn(C45CC6CC(CC(C6)C4)C5)c3)no2)cc1	Pf growth 48h inconclusive
c1ccc2nc(-c3ccncc3)ccc2c1	CHX counter 33.8, Shiga inhibitor 84.3
COc1cccc(C(=O)NCC(=O)OCC(=O)c2ccccc2)c1	CHX counter 29.0, Shiga inhibitor 83.1
COc1ccc(CNS(=O)(=O)c2c(C(=O)N3CCCCC3)c(C)n(C)c2C)cc1	none
O=C(/C=C/c1ccco1)N1CCCC(c2ccccc2)C1 (configuration not stated)	CHX counter 23, Shiga inhibitor 47
CCC(=O)NC(=S)Nc1ccc(N2CCN(C(=O)c3ccc(Cl)cc3)CC2)cc1	Pf growth 96h 12µM, Pf growth 48h inconclusive
COc1ccc(CN2CCC(n3nccc3NC(=O)CCc3ccccc3)CC2)c(C)c1C	Pf growth 96h inconclusive, Pf growth 48h inconclusive
COC(=O)CC1=NN(c2nc3ccccc3s2)C(=O)/C1=C/N(C)C	none
Cc1ccc(/C=C2/SC(=S)N(CCC(=O)N3CCN(C)CC3)C2=O)cc1	Pf growth 96h 11.7µM, Pf growth 48h inconclusive
O=C(c1cncc(Br)c1)N1CCN(S(=O)(=O)c2ccc(Cl)cc2)CC1	none
Cc1cc(C)cc(C(=O)N2CCN(Cc3ccc4c(c3)OCO4)CC2)c1	none
O=C(c1ccc2c(=O)n3c(nc2c1)CCCCC3)N1CCN(c2cccc(Cl)c2)CC1	Pf growth 48h inconclusive
CCn1c(SCC(=O)O)nnc1-c1ccccc1OC	CHX counter 48.9, Shiga inhibitor 102.6
CCc1ccc(N2C(=O)CN(Cc3ccc(OC)c(OC)c3)C2=S)cc1	Pf growth 48h inconclusive
O=C(CN1C(=O)COc2ccccc21)N(Cc1ccccc1)Cc1ccccn1	CHX counter 35, Pf growth 96h inconclusive
Cc1cccc(CNCc2ccccc2)c1	none
Cc1ccc(CNC(=O)c2ccc(N3CCC4(CC3)CC(c3ccccc3)=NO4)c(NC(=O)c3c(Cl)cccc3Cl)c2)cc1	Pf growth 96h inconclusive (no result: CHX counter, Shiga inhibitor)
COc1ccccc1-c1nnc(SCC(=O)O)n1-c1ccccc1	none
O=C(c1cc(COc2ccc(F)cc2Cl)on1)N1CCc2ccccc2C1	none
O=C(Nc1cccc(F)c1)NC1CCCCC1	CHX counter 32, Shiga inhibitor 96
